Common to all, as to assay: NCI-60 one-dose screen, 48 h (100 = growth as untreated, 0 = no growth, -100 = all killed)
Holding throughout (settings): 10 µM unless noted

Test [1] has as its system NCI-H23 lung.
The subject of test [2] is NCI-H226 lung.
Test [3] deals with NCI-H322M lung.
Test [4] has as its system HOP-62 NSCLC.
In test [5] the test system is NCI-H460 lung.
The test system of test [6] is HOP-92 NSCLC.
In test [7] the test system is NCI-H522 lung.
The subject of test [8] is A549/ATCC NSCLC.
The subject of test [9] is 786-0 renal.
The test system of test [10] is COLO 205 colon.
Test [11] has as its system DU-145 prostate.
Test [12] concerns K-562 leukemia.
Test [13] concerns MALME-3M melanoma.
For test [14], the system named is MDA-MB-231 breast.
Test [15] concerns RXF 393 renal.
For test [16], the system named is SF-268 CNS.
Test [17] has as its system SF-295 CNS.
Test [18] has as its system SF-539 CNS.
Test [19] relates to UACC-257 melanoma.
The test system of test [20] is M14 melanoma.

This is part of a sample that, as a whole, favours compounds with a hit. Of some 83,000 tested, about 20% had one in any assay.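 Step 1: grow cells in 96-well plates. Step 2: add test compound at a single concentration. Step 3: incubate 48 h. Step 4: record percent growth.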 Unmarked numbers belong to inactive results. Calls of active or inactive are those of the source. How the source made its calls: active means growth percent below 10; inactive means the rest.

As to `C=CN(C(=O)N1CCN(c2cc3c(cc2F)c(=O)c(C(=O)O)cn3C2CC2)CC1)c1nc(-c2ccc(Cl)cc2)cs1`, the growth in test [1] is 67.8%; in test [2] it was 87.9%; in [3] it was 69.4%; in test [4], 69.4%; in test [5], 23.5%; in test [6], 60.1%. The growth in [7] was 64.7%; in [8], 40.7%; in test [9], 82.8%; in test [10], 84.2%; in test [11] it was 81.1%; in test [12], 47.6%. Besides, the growth in [13] is 89.9%; in test [14] it was 76.4%; in test [15], 53.3%; in test [16], 44.7%; in test [17], 58.6%; in [18], 67%. Also, the growth in test [19] was 87.6%; in [20], 60.2%.

Consider `CN1CCOCCN(C)Cc2ccc3ccc(cc3c2)CN(C)CCOCCN(C)Cc2ccc3ccc(cc3c2)C1`, for which the growth is 90.2% in test [1]; 111% in [2]; 99.6% in [3]; 91.8% in test [4]; 59.5% in test [5]; 85.8% in [6]. In addition, the growth in test [7] was 110%; in test [8], 96.3%; in test [9] it was 75.8%; in test [10], 94.6%; in test [11], 57.8%; in test [12], -10.3% (active). Also, the growth in test [13] was 68.8%; in [14] it was 70.8%; in [15] it was 75.9%; in test [16], 84.9%; in test [17], 103%; in [18], 79.3%. The growth in test [19] is 110%; in test [20], 99.4%.

Regarding `CN(C)c1ccc(/C=C2\C=C(c3nc4ccccc4s3)OC2=O)cc1`, the growth was 91.9% in [1]; 82.2% in test [2]; 93.2% in [3]; 91.7% in test [4]; 95.2% in test [5]; 77.8% in test [6]. Moreover, the growth in [7] is 89.4%; in test [8], 94.7%; in [9], 102%; in [10] it was 102%; in test [11], 104%; in test [12], 83.8%. Further, the growth was 98.3% in [13]; 73.9% in test [14]; 110% in [15]; 98.6% in test [16]; 92% in [17]; 104% in test [18]. The growth in test [19] was 114%; in test [20], 101%.

On to `COCC(=O)Oc1cc(-c2ccc(C)cc2C)c(OC(=O)COC)c(-c2ccc(C)cc2C)c1`, for which the growth was 68.8% in test [1]; 59.8% in test [2]; 79% in [3]; 61.5% in [4]; 17.4% in test [5]; 66.7% in [6]. The growth was 30.9% in test [7]; 43.7% in [8]; 69.6% in test [9]; 48.4% in test [10]; -16.9% (active) in test [11]; 40.8% in test [12]. Moreover, the growth in test [13] is 85.3%; in test [14], 49.7%; in [15], 73.5%; in test [16], 44.5%; in [17], 57.5%; in test [18], 45.7%. In addition, the results for the growth in test [19] and in test [20] were 71.2% and 65.1%, respectively.

As for `CCCCO[C@@H]1C=C2[C@H]3CC(C)(C)C(=O)C[C@]3(C(=O)O[C@@H]3O[C@H](CO[C@@H]4O[C@H](CO)[C@@H](OC5OC(C)C(O)C(O)C5O)[C@H](O)[C@H]4O)[C@@H](O)[C@H](O)[C@H]3O)CC[C@@]2(C)[C@]2(C)CC[C@H]3C(C)(C)C(=O)CC[C@]3(C)[C@@H]12` (stereo not given in full), the growth was 60.3% in [1]; 45.6% in test [2]; 84.3% in test [3]; 76.1% in test [4]; 91.8% in test [5]; 2.25% (active) in test [6]. The growth in [7] is 67.9%; in test [8], 84.8%; in test [9], 29.5%; in test [10] it was 97.2%; in [11], 97.9%; in test [12], 90.5%. For the same molecule, the growth was 34.2% in test [13]; 73.2% in test [14]; 63.2% in test [15]; 47.2% in test [16]; 92.8% in [17]; 60.1% in test [18]. Also, the growth in [19] is 49.1%; in test [20] it was 40.5%.

`C=CC(CC(c1ccccc1)(c1ccccc1)c1ccccc1)N(CC)CC` (stereo not given): the growth was 71.7% in test [1]; 75.7% in test [2]; 90% in [3]; 87.5% in test [4]; 62.6% in test [5]; 54.8% in [6]. Further, the growth was 84.1% in test [7]; 82.5% in test [8]; 67.8% in test [9]; 64.5% in test [10]; 58.8% in test [11]; 25.4% in test [12]. Besides, the growth in test [13] was 54%; in test [14], 53.4%; in [15], 40.6%; in [16] it was 73.9%; in test [17] it was 78.8%; in test [18], 69.1%. For the same molecule, the growth in [19] is 79.3%; in test [20], 30.1%.

For `O=C(NCCCCO)c1cncnc1Nc1ccc2c(ccn2Cc2cccc(F)c2)c1`, the growth is 97.6% in test [1]; 100% in [2]; 72.9% in test [3]; 94.4% in [4]; 101% in [5]; 92.1% in test [6]. For the same molecule, the growth in [7] is 76.9%; in [8], 84.4%; in test [9] it was 92.4%; in test [10] it was 97.7%; in test [11], 96.2%; in test [12], 82.5%. Also, the growth was 93.9% in test [13]; 69.3% in test [14]; 101% in test [15]; 99.3% in test [16]; 97.6% in test [17]; 94.4% in test [18]. In addition, the growth in test [19] is 96.7%; in [20] it was 89.9%.

For the molecule `CC1(C)CC[C@]23CC[C@]4(C)[C@H](CC[C@@H]5[C@@]6(C)CCNCC(C)(C)[C@@H]6CC[C@]54C)[C@H]2[C@H]1OC3`, the growth was 95.6% in test [1]; 96.7% in test [2]; 99.8% in test [3]; 97% in [4]; 23.7% in [5]; 98.9% in [6]. The growth in test [7] was 90.1%; in test [8], 79.3%; in [9] it was 101%; in test [10], -21% (active); in test [11], 98.5%; in test [12], 16.9%. Also, the growth was 104% in test [13]; 96.6% in test [14]; 101% in [15]; 111% in [16]; 108% in [17]; 99.5% in test [18]. Besides, the growth was 92.5% in [19] and 92.8% in [20].

Source of the values: PubChem BioAssay (NCI).
